Our source for the AC50 and outcome values is PubChem BioAssay (EPA / NIEHS).

Calls of active or inactive are those of the source. Rule for the calls: active = hit-call score of the fitted dose curve at least 0.9, where 1 is the maximum; inactive = score below 0.9.

What all share (conditions): mRNA level, 48 h; actives raise or lower the signal
Read-out in test [1]: Apoptosis regulator Bcl-2 (Homo sapiens) (UniProt P10415)
In words: LTEA_HepaRG_BCL2: Life Technologies and Expression Analysis (LTEA) Assay for Bcl-2 gene using HepaRG (AID 2283475). In outline:
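Each chemical was tested in duplicate on HepaRG cultures held in serum-free induction medium for 48 h, highest concentration 100 uM with half-log dilutions. Transcript levels came from multiplexed qRT-PCR, normalised to housekeeping genes; activity was scored in either direction relative to DMSO.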

Read-out in test [2]: Bcl-2 (BID) gene, BID (gene 637)
In words: LTEA_HepaRG_BID: Life Technologies and Expression Analysis (LTEA) Assay for Bcl-2 (BID) gene using HepaRG (AID 2283476). The essentials:
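Assay used HepaRG hepatic cells treated 48 h in serum-free medium with half-log dilutions from 100 uM. Endpoint: BID mRNA, qRT-PCR, normalized to ACTB/GAPDH/POLR2A.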

Read-out in test [3]: Caspase-3 (Homo sapiens) (UniProt P42574)
The test is described as follows: LTEA_HepaRG_CASP3: Life Technologies and Expression Analysis (LTEA) Assay for cysteine-aspartic acid protease (CASP3) using HepaRG (AID 2283477). The essentials: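 Differentiated human HepaRG cells in serum-free induction medium were exposed 48 h to 8-point half-log concentrations from 100 uM (0.5% DMSO vehicle). CASP3 mRNA was measured by qRT-PCR, normalised to ACTB, GAPDH and POLR2A, with bidirectional fitting against DMSO.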

Read-out in test [4]: Cytochrome P450 (CYP24A1), CYP24A1 (gene 1591)
The test is described as follows: LTEA_HepaRG_CYP24A1: Life Technologies and Expression Analysis (LTEA) Assay for Cytochrome P450 (CYP24A1) using HepaRG (AID 2283478). In outline: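 Differentiated HepaRG cells, pre-cultured 48 h, were exposed in duplicate for 48 h in serum-free induction medium to 8 half-log concentrations (top 100 uM, 0.5% DMSO). CYP24A1 mRNA was quantified by TaqMan qRT-PCR, normalized to ACTB/GAPDH/POLR2A, fitted bidirectionally versus DMSO.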

Read-out in test [5]: Cytochrome P450 (CYP1A2), CYP1A2 (gene 1544)
In words: LTEA_HepaRG_CYP1A2: Life Technologies and Expression Analysis (LTEA) Assay for Cytochrome P450 (CYP1A2) using HepaRG (AID 2283479). The essentials: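 Differentiated human HepaRG cells in serum-free induction medium were exposed in duplicate for 48 h to 8-point half-log concentrations up to 100 uM in 0.5% DMSO. CYP1A2 mRNA measured by qRT-PCR, normalized to ACTB, GAPDH, POLR2A; bidirectional fit vs DMSO.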

Read-out in test [6]: cysteine-aspartic acid protease (CASP8), CASP8 (gene 841)
In words: LTEA_HepaRG_CASP8: Life Technologies and Expression Analysis (LTEA) Assay for cysteine-aspartic acid protease (CASP8) using HepaRG (AID 2283480). The essentials:
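qRT-PCR readout of CASP8 mRNA, normalized to three housekeeping genes, after 48 h chemical exposure of HepaRG cells; 8-point half-log series, top 100 uM, 0.5% DMSO vehicle. Bidirectional curve fitting against DMSO baseline.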

Read-out in test [7]: Cytochrome P450 (CYP2B6), CYP2B6 (gene 1555)
The test is described as follows: LTEA_HepaRG_CYP2B6: Life Technologies and Expression Analysis (LTEA) Assay for Cytochrome P450 (CYP2B6) using HepaRG (AID 2283481). The essentials:
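Differentiated HepaRG cells, serum-free induction medium, exposed 48 h in duplicate to 8-point half-log concentrations from 100 uM in 0.5% DMSO. CYP2B6 mRNA by qRT-PCR, normalized to ACTB, GAPDH, POLR2A; bidirectional fit versus DMSO.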

Read-out in test [8]: Cytochrome P450 2C19 (Homo sapiens) (UniProt P33261)
The test is described as follows: LTEA_HepaRG_CYP2C19: Life Technologies and Expression Analysis (LTEA) Assay for CYP2C19 using HepaRG (AID 2283482). The essentials:
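Differentiated human HepaRG cells were exposed for 48 h in serum-free induction medium to 8 concentrations (top 100 uM, half-log steps, 0.5% DMSO). CYP2C19 mRNA was measured by qRT-PCR, normalized to ACTB/GAPDH/POLR2A, and fitted bidirectionally against DMSO.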

Read-out in test [9]: CYP2C8 (gene 1558)
The test is described as follows: LTEA_HepaRG_CYP2C8: Life Technologies and Expression Analysis (LTEA) Assay for CYP2C8 using HepaRG (AID 2283483). The essentials:
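HepaRG (human liver line), 48 h chemical exposure, 8-pt half-log series from 100 uM, 0.5% DMSO vehicle. Readout: CYP2C8 transcript by qRT-PCR, housekeeping-normalized. Bidirectional fit vs DMSO baseline.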

Read-out in test [10]: CYP2C9 (gene 1559)
The test is described as follows: LTEA_HepaRG_CYP2C9: Life Technologies and Expression Analysis (LTEA) Assay for CYP2C9 using HepaRG (AID 2283484). In outline:
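HepaRG, 48 h dosing, 8-pt half-log series, top 100 uM, 0.5% DMSO vehicle. Read-out: CYP2C9 transcript by TaqMan qRT-PCR, housekeeping-normalized (ACTB/GAPDH/POLR2A). Gain or loss fitted vs DMSO baseline.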

Read-out in test [11]: CYP2E1 (gene 1571)
The test is described as follows: LTEA_HepaRG_CYP2E1: Life Technologies and Expression Analysis (LTEA) Assay for CYP2E1 using HepaRG (AID 2283485). In outline: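 Assay uses 48 h exposure of HepaRG hepatic cells, eight concentrations to 100 uM. Expression of CYP2E1 is quantified by TaqMan qRT-PCR with ACTB, GAPDH and POLR2A normalization; curves fitted in both directions relative to vehicle.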

Read-out in test [12]: CYP4A11 (gene 1579)
In words: LTEA_HepaRG_CYP4A11: Life Technologies and Expression Analysis (LTEA) Assay for CYP4A11 using HepaRG (AID 2283486). In outline: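 Differentiated HepaRG cells, serum-free induction medium, exposed 48 h in duplicate to 8-point half-log series from 100 uM in 0.5% DMSO. CYP4A11 mRNA measured by qRT-PCR, normalized to ACTB, GAPDH, POLR2A; bidirectional fit versus DMSO.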

Read-out in test [13]: Cytochrome P450 3A4 (Homo sapiens) (UniProt P08684)
In words: LTEA_HepaRG_CYP3A4: Life Technologies and Expression Analysis (LTEA) Assay for CYP3A4 using HepaRG (AID 2283487). In outline: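 HepaRG, 48 h exposure, 8-pt CRC from 100 uM (half-log), 0.5% DMSO, duplicates; serum-free induction medium. Readout: CYP3A4 mRNA, qRT-PCR, ACTB/GAPDH/POLR2A normalization. Bidirectional fit vs DMSO.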

Read-out in test [14]: DNA damage-inducible transcript 3 (DDIT3), DDIT3 (gene 1649)
The test is described as follows: LTEA_HepaRG_DDIT3: Life Technologies and Expression Analysis (LTEA) Assay for DNA damage-inducible transcript 3 (DDIT3) using HepaRG (AID 2283488). The essentials: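 Eight-point concentration-response (100 uM highest, half-log dilutions) in HepaRG, 48 h, duplicate wells. Endpoint: qRT-PCR mRNA, normalized (ACTB, GAPDH, POLR2A), bidirectional fitting with DMSO as baseline.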

Read-out in test [15]: Pro-epidermal growth factor (Homo sapiens) (UniProt P01133)
The test is described as follows: LTEA_HepaRG_EGF: Life Technologies and Expression Analysis (LTEA) Assay for Epidermal growth factor (EGF) using HepaRG (AID 2283489). The essentials: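 Differentiated human HepaRG cells, plated 48 h then switched to serum-free induction medium, were exposed for 48 h to test chemicals (8-point half-log series, top 100 uM, 0.5% DMSO). EGF mRNA was quantified by qRT-PCR, normalized to ACTB, GAPDH, POLR2A.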

Read-out in test [16]: Early growth response protein 1 (EGR1) transcription factor, EGR1 (gene 1958)
In words: LTEA_HepaRG_EGR1: Life Technologies and Expression Analysis (LTEA) Assay for Early growth response protein 1 (EGR1) transcription factor using HepaRG (AID 2283490). The essentials:
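HepaRG, 48 h exposure, 8-pt half-log series from 100 uM, 0.5% DMSO vehicle; EGR1 transcript by TaqMan qRT-PCR (Fluidigm array), housekeeping-normalized; bidirectional fit relative to DMSO baseline.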

Read-out in test [17]: Ezrin (EZR), EZR (gene 7430)
In words: LTEA_HepaRG_EZR: Life Technologies and Expression Analysis (LTEA) Assay for Ezrin (EZR) using HepaRG (AID 2283491). In outline: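 Read-out is EZR transcript level by qRT-PCR, normalized to three housekeeping genes and fitted bidirectionally against the DMSO control. Human HepaRG cells received test chemicals for 48 h at eight half-log concentrations up to 100 uM in 0.5% DMSO.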

Read-out in test [18]: CYP3A5 (gene 1577)
The test is described as follows: LTEA_HepaRG_CYP3A5: Life Technologies and Expression Analysis (LTEA) Assay for CYP3A5 using HepaRG (AID 2283493). In outline: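 Readout was CYP3A5 mRNA by qRT-PCR. HepaRG cultures were exposed for 48 h in serum-free induction medium to chemicals at up to 100 uM, and responses were fitted in both directions relative to DMSO vehicle.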

Read-out in test [19]: Fatty Acid-Binding Protein 1 (FABP1), FABP1 (gene 2168)
The test is described as follows: LTEA_HepaRG_FABP1: Life Technologies and Expression Analysis (LTEA) Assay for Fatty Acid-Binding Protein 1 (FABP1) using HepaRG (AID 2283494). The essentials: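 qRT-PCR readout of FABP1 transcript (normalized to three housekeeping genes) after 48 h chemical exposure of HepaRG cells; eight concentrations, half-log steps, max 100 uM, 0.5% DMSO vehicle; gain or loss fitted relative to DMSO baseline.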

Read-out in test [20]: Cytochrome P450 3A7 (Homo sapiens) (UniProt P24462)
The test is described as follows: LTEA_HepaRG_CYP3A7: Life Technologies and Expression Analysis (LTEA) Assay for CYP3A7 using HepaRG (AID 2283492). In outline:
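HepaRG cells plated 48 h, then dosed in serum-free induction medium for 48 h at 8 concentrations (top 100 uM, half-log steps, 0.5% DMSO). CYP3A7 mRNA by qRT-PCR, normalised to ACTB/GAPDH/POLR2A; bidirectional fit versus DMSO.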

Chain of Cytochrome P450 3A4 (Homo sapiens) (P08684 whole entry, looked up): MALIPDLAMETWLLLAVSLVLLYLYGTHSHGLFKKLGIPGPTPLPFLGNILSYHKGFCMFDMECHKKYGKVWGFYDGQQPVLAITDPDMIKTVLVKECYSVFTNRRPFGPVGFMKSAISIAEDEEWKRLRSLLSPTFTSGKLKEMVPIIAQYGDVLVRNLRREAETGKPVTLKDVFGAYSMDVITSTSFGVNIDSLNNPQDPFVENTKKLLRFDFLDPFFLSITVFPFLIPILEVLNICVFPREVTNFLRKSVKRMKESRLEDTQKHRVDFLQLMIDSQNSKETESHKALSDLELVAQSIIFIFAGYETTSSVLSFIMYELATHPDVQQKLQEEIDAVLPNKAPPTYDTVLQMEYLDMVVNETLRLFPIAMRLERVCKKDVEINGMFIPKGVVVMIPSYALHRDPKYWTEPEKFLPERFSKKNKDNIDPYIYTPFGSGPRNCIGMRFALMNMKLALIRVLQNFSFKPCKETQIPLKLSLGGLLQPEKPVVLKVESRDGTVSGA
Chain of Caspase-3 (Homo sapiens) (P42574 whole entry, looked up): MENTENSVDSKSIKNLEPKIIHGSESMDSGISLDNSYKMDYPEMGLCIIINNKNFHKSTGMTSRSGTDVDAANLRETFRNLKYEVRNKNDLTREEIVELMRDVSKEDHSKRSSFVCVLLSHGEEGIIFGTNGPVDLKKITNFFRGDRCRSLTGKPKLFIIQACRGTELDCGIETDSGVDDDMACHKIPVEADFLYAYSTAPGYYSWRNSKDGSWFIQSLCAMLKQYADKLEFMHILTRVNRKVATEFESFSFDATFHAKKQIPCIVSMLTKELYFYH
Chain of Apoptosis regulator Bcl-2 (Homo sapiens) (P10415 whole entry, looked up): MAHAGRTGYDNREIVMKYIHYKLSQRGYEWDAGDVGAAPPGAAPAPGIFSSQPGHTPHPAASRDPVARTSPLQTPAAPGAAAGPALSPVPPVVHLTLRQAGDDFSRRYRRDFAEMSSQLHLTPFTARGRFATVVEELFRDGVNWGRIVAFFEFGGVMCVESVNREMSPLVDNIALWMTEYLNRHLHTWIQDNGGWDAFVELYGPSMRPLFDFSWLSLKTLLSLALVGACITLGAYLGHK
Chain of Cytochrome P450 2C19 (Homo sapiens) (P33261 whole entry, looked up): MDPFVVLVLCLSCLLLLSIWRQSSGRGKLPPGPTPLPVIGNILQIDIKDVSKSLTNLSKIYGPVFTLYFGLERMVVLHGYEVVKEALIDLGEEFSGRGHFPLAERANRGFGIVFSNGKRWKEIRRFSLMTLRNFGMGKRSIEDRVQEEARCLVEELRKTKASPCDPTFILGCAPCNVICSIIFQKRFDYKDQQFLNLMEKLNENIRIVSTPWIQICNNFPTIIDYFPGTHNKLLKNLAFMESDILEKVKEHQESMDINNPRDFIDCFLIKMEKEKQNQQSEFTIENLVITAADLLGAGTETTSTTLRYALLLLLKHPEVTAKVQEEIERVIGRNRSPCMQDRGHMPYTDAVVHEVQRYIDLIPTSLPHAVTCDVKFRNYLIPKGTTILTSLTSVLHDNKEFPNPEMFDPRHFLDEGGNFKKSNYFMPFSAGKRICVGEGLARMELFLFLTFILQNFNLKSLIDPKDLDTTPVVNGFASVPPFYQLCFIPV
Chain of Cytochrome P450 3A7 (Homo sapiens) (P24462 whole entry, looked up): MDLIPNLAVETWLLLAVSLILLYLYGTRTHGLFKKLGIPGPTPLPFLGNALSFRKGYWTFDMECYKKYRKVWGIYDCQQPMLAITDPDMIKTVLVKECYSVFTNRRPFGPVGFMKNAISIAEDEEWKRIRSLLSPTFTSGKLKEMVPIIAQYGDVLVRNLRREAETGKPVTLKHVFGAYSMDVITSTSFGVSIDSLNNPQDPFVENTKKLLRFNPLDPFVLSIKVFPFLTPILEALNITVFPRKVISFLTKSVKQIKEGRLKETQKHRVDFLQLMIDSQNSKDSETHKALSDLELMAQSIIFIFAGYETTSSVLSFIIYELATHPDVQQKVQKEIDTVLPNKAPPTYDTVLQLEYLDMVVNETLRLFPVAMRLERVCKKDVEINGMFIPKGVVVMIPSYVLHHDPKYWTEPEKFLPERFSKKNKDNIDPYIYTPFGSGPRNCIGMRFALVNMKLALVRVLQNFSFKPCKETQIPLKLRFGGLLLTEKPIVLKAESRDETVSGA

Take `CC(C)(C)c1ccc(O)c(C(C)(C)C)c1`: the AC50 was 123 nM (active) in [1], 10 nM (active) in test [4], 104 nM (active) in test [5] and 50000 nM (active) in test [13]. Moreover, the molecule was classed as inactive in test [2], in test [3], in [6], in test [7], in test [8] and in test [9]. Besides, the molecule was called inactive in test [10], in [11], in test [12], in test [14], in test [15] and in test [16]. Also, the molecule was classed as inactive in test [17], in test [18] and in test [19].

For the molecule `CN(C)C=O`, the result in [1], in test [2], in test [3], in test [4], in [5] and in test [6] was inactive. The molecule was classed as inactive in test [7], in test [8], in [9], in test [10], in test [11] and in test [12]. For the same molecule, the call in test [13], in test [14], in [15], in [16], in test [17] and in test [18] was inactive. The outcome in test [19] was inactive.

In the case of `CCCCCCCCOC(=O)CCCCCCCCC(=O)OCCCCCCCC`, the outcome in test [1], in test [3], in test [4], in [6], in [7] and in test [8] was inactive. The call in test [9], in test [10], in test [11], in [12], in test [13] and in test [14] was inactive. Also, the molecule was called inactive in test [15], in test [16], in [17], in test [20], in test [18] and in [19]. Besides, the AC50 in test [5] is 29900 nM (active).

What is called AC50 is the concentration at which the activity in the assay is half-maximal.
